Source: the supplement of paper PMC12350171
Structures can show the parent of a compound that is named as a salt.

Tests used:
Settings in all cases: 20 µM
[1] = test system: Salmonella enterica typhimurium; experiment: growth AUC normalised to DMSO control (fraction of control); higher = less growth inhibition, active = hit call of the paper
Outline: (§1)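 For the AUC endpoint, growth curves were integrated by the trapezoidal rule up to the exponential-to-stationary transition and normalised to DMSO controls on the same plate. The curves came from OD578 readings taken hourly for 24 h, in three biological replicates. Pathogens had been passaged anaerobically twice and inoculated at an OD578 of 0.01 into pre-reduced mGAM plates carrying 20 μM compound and 1% DMSO, sealed with breathable membranes. Medium for Haemophilus parainfluenzae also contained hemin and NAD.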

Shigella flexneri = experiment: as above
Outline: as §1

Vibrio cholerae = experiment: as above
Outline: as §1

[2] = test system: Yersinia pseudotuberculosis; experiment: as above
Outline: as §1

P. vulgatus RND KO = experiment: growth AUC normalised to DMSO control (median) (fraction of control); higher = less growth inhibition, active = hit call of the paper
Outline: (§2)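 After two overnight anaerobic passages, strains were inoculated at OD578 0.01 into mGAM in 96-well plates containing approved-drug library compounds at 20 μM and 1% DMSO. Growth was followed by reading OD578 hourly for 24 h within an anaerobic incubator. Area under the curve, taken by the trapezoidal rule up to the start of stationary phase, was normalised to same-plate vehicle wells, and the median of three biological replicates is listed.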

P. vulgatus WT = experiment: as above
Outline: as §2

[3] = test system: S. enterica typhimurium WT; experiment: as above
Outline: as §2

[4] = test system: S. enterica typhimurium tolC KO; experiment: as above
Outline: as §2

Measured: growth AUC normalised to DMSO control
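For growth AUC normalised to DMSO control (median) in this document: active when median AUC fell below 0.1.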

CC(=O)OCC(=O)[C@@]12N=C(C)O[C@@H]1C[C@H]1[C@@H]3CCC4=CC(=O)C=C[C@]4(C)[C@H]3[C@@H](O)C[C@@]12C [Deflazacort]
inactive: [1] 0.977 | Shigella flexneri 0.992 | Vibrio cholerae 1 | [2] 0.999 | P. vulgatus RND KO 0.999 | P. vulgatus WT 1.01 | [3] 0.994 | [4] 0.987

CCN(CC)CCNC(=O)c1ccc(N)cc1 [Procainamide hydrochloride]
inactive: [1] 0.994 | Shigella flexneri 0.99 | Vibrio cholerae 0.999 | [2] 1 | P. vulgatus RND KO 1.02 | P. vulgatus WT 1.03 | [3] 1 | [4] 1

C[C@]12CC[C@@H]3c4ccc(O)cc4C[C@@H](CCCCCCCCC[S+]([O-])CCCC(F)(F)C(F)(F)F)[C@H]3[C@@H]1CC[C@@H]2O (some centres not stated) [Fulvestrant]
inactive: [1] 1.01 | Shigella flexneri 1.09 | Vibrio cholerae 1.01 | [2] 0.994 | P. vulgatus RND KO 1.05 | P. vulgatus WT 1.02 | [3] 1.02 | [4] 0.998

CN1CCN(CCCN2c3ccccc3Sc3ccc(C(F)(F)F)cc32)CC1 [Trifluoperazine dihydrochloride]
inactive: [1] 1.03 | Shigella flexneri 1.04 | Vibrio cholerae 1.01 | [2] 1.04 | P. vulgatus RND KO 0.974 | P. vulgatus WT 0.941 | [3] 1.02 | [4] 0.929

C#C[C@]1(O)CC[C@H]2[C@@H]3CCc4cc(O)ccc4[C@H]3CC[C@@]21C [Ethinylestradiol]
inactive: [1] 0.985 | Shigella flexneri 1.02 | Vibrio cholerae 0.996 | [2] 1.03 | P. vulgatus RND KO 0.913 | P. vulgatus WT 0.913 | [3] 0.998 | [4] 0.985

CC(=O)OCC(=O)[C@@]1(O)CC[C@H]2[C@@H]3CCC4=CC(=O)CC[C@]4(C)[C@H]3[C@@H](O)C[C@@]21C [Cortisol acetate]
inactive: [1] 1.03 | Shigella flexneri 0.997 | Vibrio cholerae 1 | [2] 1 | P. vulgatus RND KO 1 | P. vulgatus WT 1.03 | [3] 1.01 | [4] 1

Cn1cnc([N+](=O)[O-])c1Sc1ncnc2[nH]cnc12 [Azathioprine]
inactive: [1] 1 | Shigella flexneri 0.992 | Vibrio cholerae 1.01 | [2] 1.01 | P. vulgatus RND KO 0.955 | P. vulgatus WT 0.92 | [3] 1.02 | [4] 0.998

CN(C)CCOC(c1ccc(Cl)cc1)c1ccccn1 (configuration not stated) [Carbinoxamine maleate salt]
inactive: [1] 1.01 | Shigella flexneri 1.08 | Vibrio cholerae 1.04 | [2] 0.989 | P. vulgatus RND KO 1.07 | P. vulgatus WT 1.09 | [3] 1 | [4] 0.997

CCCCN(CCCC)CCC(O)c1cc2c(Cl)cc(Cl)cc2c2cc(C(F)(F)F)ccc12 (configuration not stated) [Halofantrine hydrochloride]
inactive: [1] 0.944 | Shigella flexneri 1.04 | Vibrio cholerae 1.06 | [2] 1.03 | P. vulgatus RND KO 1.06 | P. vulgatus WT 1.11 | [3] 1.02 | [4] 1.01

C=CCN1CCCC1CNC(=O)c1cc2nn[nH]c2cc1OC (configuration not stated) [Alizapride hydrochloride]
inactive: [1] 1 | Shigella flexneri 1 | Vibrio cholerae 1.01 | [2] 0.996 | P. vulgatus RND KO 0.998 | P. vulgatus WT 1 | [3] 1.02 | [4] 1

Cc1ccc(-c2cc(C(F)(F)F)nn2-c2ccc(S(N)(=O)=O)cc2)cc1 [Celecoxib]
active: Vibrio cholerae 0.851
inactive: [1] 1.01 | Shigella flexneri 1.02 | [2] 1.03 | P. vulgatus RND KO 0.728 | P. vulgatus WT 0.771 | [3] 1.01 | [4] 0.852

COc1cc(C(=O)NS(=O)(=O)c2ccccc2C)ccc1Cc1cn(C)c2ccc(NC(=O)OC3CCCC3)cc12 [Zafirlukast]
inactive: [1] 0.961 | Shigella flexneri 0.982 | Vibrio cholerae 0.966 | [2] 0.988 | P. vulgatus RND KO 0.84 | P. vulgatus WT 0.891 | [3] 1.01 | [4] 0.962

CCn1cc(C(=O)O)c(=O)c2cc(F)c(N3CCNC(C)C3)c(F)c21 (configuration not stated) [Lomefloxacin hydrochloride]
active: [1] 0.00422 | Shigella flexneri 0.0101 | Vibrio cholerae 0.0243 | [2] 0.0292 | P. vulgatus RND KO 0.035 | [3] 0.0147 | [4] 0.0041
inactive: P. vulgatus WT 0.11

CC1=C(CC(=O)O)c2cc(F)ccc2/C1=C\c1ccc([S+](C)[O-])cc1 (configuration not stated) [Sulindac]
inactive: [1] 0.976 | Shigella flexneri 0.994 | Vibrio cholerae 1.01 | [2] 1.03 | P. vulgatus RND KO 0.996 | P. vulgatus WT 0.968 | [3] 1 | [4] 0.984

CC[N+](CC)(CC(=O)Nc1c(C)cccc1C)Cc1ccccc1 [Denatonium benzoate]
inactive: [1] 1.01 | Shigella flexneri 1.02 | Vibrio cholerae 1.03 | [2] 0.982 | P. vulgatus RND KO 1.05 | P. vulgatus WT 1.09 | [3] 0.999 | [4] 1.01

CN(C)CCOC1=Cc2ccccc2Sc2ccc(Cl)cc21 [Zotepine]
inactive: [1] 1.01 | Shigella flexneri 1 | Vibrio cholerae 0.877 | [2] 1 | P. vulgatus RND KO 0.935 | P. vulgatus WT 0.874 | [3] 1.01 | [4] 0.959

Clc1ccc(Nc2nnc(Cc3ccncc3)c3ccccc23)cc1 [Vatalanib]
inactive: [1] 1.01 | Shigella flexneri 1.05 | Vibrio cholerae 1.01 | [2] 1.02 | P. vulgatus RND KO 0.98 | P. vulgatus WT 0.992 | [3] 1.01 | [4] 0.966

CC[C@H]1OC(=O)[C@H](C)[C@@H](O[C@H]2C[C@@](C)(OC)[C@@H](O)[C@H](C)O2)[C@H](C)[C@@H](O[C@@H]2O[C@H](C)C[C@H](N(C)C)[C@H]2O)[C@](C)(O)C[C@@H](C)CN(C)[C@H](C)[C@@H](O)[C@]1(C)O [Azithromycin]
active: [1] 0.0316 | Shigella flexneri 0.0334 | Vibrio cholerae 0.0396 | [2] 0.0337 | P. vulgatus RND KO 0.0189 | P. vulgatus WT 0.0116 | [3] 0.0218 | [4] 0.00733

N=C(N)NC(=N)NCCc1ccccc1 [Phenformin hydrochloride]
inactive: [1] 1.01 | Shigella flexneri 0.995 | Vibrio cholerae 1.01 | [2] 0.987 | P. vulgatus RND KO 1.01 | P. vulgatus WT 1.04 | [3] 0.994 | [4] 0.986

CC(=O)N[C@@H](CC(=O)O)C(=O)N[C@@H](CCC(=O)O)C(=O)O [Spaglumic acid]
inactive: [1] 1.03 | Shigella flexneri 1.01 | Vibrio cholerae 1.02 | [2] 1.02 | P. vulgatus RND KO 1.01 | P. vulgatus WT 1.04 | [3] 1.01 | [4] 1

C/C(=C(\CCOP(=O)(O)O)SC(=O)c1ccccc1)N(C=O)Cc1cnc(C)nc1N [Benfotiamine]
inactive: [1] 0.997 | Shigella flexneri 0.982 | Vibrio cholerae 0.996 | [2] 0.988 | P. vulgatus RND KO 1.02 | P. vulgatus WT 1.03 | [3] 1.01 | [4] 0.999

Clc1cccc(Cl)c1NC1=NCCN1 [Clonidine hydrochloride]
inactive: [1] 1.01 | Shigella flexneri 1.02 | Vibrio cholerae 1.03 | [2] 1.01 | P. vulgatus RND KO 0.998 | P. vulgatus WT 1.04 | [3] 0.996 | [4] 1.01

CNCC(O)c1ccc(O)c(O)c1 (configuration not stated) [Racepinephrine hydrochloride]
inactive: [1] 1.03 | Shigella flexneri 1.02 | Vibrio cholerae 1.09 | [2] 1.04 | P. vulgatus RND KO 1.01 | P. vulgatus WT 1 | [3] 1.01 | [4] 1

Nc1nc(=O)c2nc(CNc3ccc(C(=O)N[C@@H](CCC(=O)O)C(=O)O)cc3)cnc2[nH]1 [Folic acid]
inactive: [1] 0.991 | Shigella flexneri 0.99 | Vibrio cholerae 1 | [2] 0.994 | P. vulgatus RND KO 0.997 | P. vulgatus WT 1 | [3] 0.997 | [4] 1.01

O=C(O)CN(CCN(CC(=O)O)CC(=O)O)CCN(CC(=O)O)CC(=O)O [Pentetic acid]
inactive: [1] 1 | Shigella flexneri 1.01 | Vibrio cholerae 1.03 | [2] 1.07 | P. vulgatus RND KO 1.05 | P. vulgatus WT 1.08 | [3] 1.02 | [4] 0.998

O=C1CN(/N=C/c2ccc(-c3ccc([N+](=O)[O-])cc3)o2)C(=O)N1 [Dantrolene sodium salt]
inactive: [1] 1.04 | Shigella flexneri 0.97 | Vibrio cholerae 0.948 | [2] 0.986 | P. vulgatus RND KO 1.04 | P. vulgatus WT 1.03 | [3] 1.02 | [4] 0.825

CNCCCN1c2ccccc2CCc2ccccc21 [Desipramine hydrochloride]
inactive: [1] 0.974 | Shigella flexneri 0.946 | Vibrio cholerae 0.957 | [2] 0.986 | P. vulgatus RND KO 0.947 | P. vulgatus WT 0.976 | [3] 0.964 | [4] 0.925

CC(C(=O)O)c1cccc(Oc2ccccc2)c1 (configuration not stated) [Fenoprofen calcium salt dihydrate]
inactive: [1] 0.995 | Shigella flexneri 0.924 | Vibrio cholerae 0.945 | [2] 0.987 | P. vulgatus RND KO 0.99 | P. vulgatus WT 0.983 | [3] 1 | [4] 0.995

CN(CCCCCCCCCCN(C)C(=O)Oc1cccc([N+](C)(C)C)c1)C(=O)Oc1cccc([N+](C)(C)C)c1 [Demecarium bromide]
inactive: [1] 0.99 | Shigella flexneri 1 | Vibrio cholerae 0.984 | [2] 1.01 | P. vulgatus RND KO 0.944 | P. vulgatus WT 0.88 | [3] 0.991 | [4] 0.922
